What all share (assay type): functional
Experiment [1] relates to Plasmodium falciparum. As to the kind of experiment: GSK_TCMDC: Inhibition of Plasmodium falciparum 3D7 in whole red blood cells, using parasite LDH activity as an index of growth. Test compounds present at 2uM.
For experiment [2], the system named is Plasmodium falciparum. The experiment in a line: GSK_TCMDC: Inhibition of Plasmodium falciparum Dd2 in whole red blood cells, using parasite LDH activity as an index of growth. Test compounds present at 2uM.
The test system of another experiment is HepG2. The experiment in a line: GSK_TCMDC: Percent inhibition of human HepG2 cell line. Test compounds present at 10uM.

The source of these data is ChEMBL document CHEMBL1157539, “Thousands of chemical starting points for antimalarial lead identification” (Nature, 2010).

Take `O=C(Nc1cccc([N+](=O)[O-])c1)N(Cc1ccc(Cl)c(Cl)c1)C1CCNCC1`: the Inhibition (commonly the change of the read-out against control, counted positive when it falls) is listed as 99% in the experiment on Plasmodium falciparum [1], 0% with Plasmodium falciparum [2] and 17% with HepG2.

As for `CC1(C)N=C(N)N=C(N)N1OCc1cc2ccccc2cc1CON1C(N)=NC(N)=NC1(C)C`, the values for the Inhibition in the experiment with Plasmodium falciparum [1], in the experiment with Plasmodium falciparum [2] and in the experiment with HepG2 were 92%, 51% and 0%, respectively.

Consider `CC(C)(C(=O)Nc1ccc(N2CCC3(CCCN(CC4CC4)C3)CC2)c(Cl)c1)c1cccc(C(F)(F)F)c1`, for which the Inhibition with Plasmodium falciparum [1] is given as 92%; with Plasmodium falciparum [2] it was 0%; in the experiment on HepG2 it was 27%.

Regarding `COc1ccc(-n2ncc(C(=O)N3CCC4(C3)C(=O)N(c3ccccc3)c3ccccc34)c2C)cc1` (stereo not given), the Inhibition with Plasmodium falciparum [1] amounted to 88%; with Plasmodium falciparum [2], 91%; in the experiment with HepG2 it was 45%.

In the case of `O=C(Nc1ccc2c(c1)CCCN2S(=O)(=O)c1cccs1)c1cc([N+](=O)[O-])ccc1Cl`, the figures for the Inhibition in the experiment on Plasmodium falciparum [1], in the experiment with Plasmodium falciparum [2] and in the experiment with HepG2 were 93%, 95% and 29%, respectively.

For the molecule `Cc1nnc2c(NC(=O)NC3CCCC3)cc3ccc(-c4cccc(CN5CCN(C)CC5)c4)cc3n12`, the Inhibition in the experiment on Plasmodium falciparum [1] amounted to 91%; with Plasmodium falciparum [2], 68%; with HepG2, 54%.

For the molecule `Cl.O=S(=O)(c1ccc2ccccc2c1)N1CCCN(Cc2ccc(OCCCN3CCCCC3)cc2)CC1`, the Inhibition in the experiment on Plasmodium falciparum [1] came to 98%; in the experiment with Plasmodium falciparum [2], 11%; in the experiment with HepG2 it was 43%.

Turning to `Cl.O=C(Nc1cccc(Cl)c1)OC1CCCN2CCCCC12` (stereo not given), the Inhibition was determined as 85% in the experiment on Plasmodium falciparum [1], 0% in the experiment on Plasmodium falciparum [2] and 6% with HepG2.

With `O=C(NCCCN1CCC(N2CCCCC2)CC1)c1ccc2nc(N3CCCCC3)sc2c1`, the Inhibition in the experiment with Plasmodium falciparum [1] came out at 89%; in the experiment on Plasmodium falciparum [2] it was 20%; in the experiment with HepG2 it was 11%.

On to `COc1c(C2CCN(CCCCNC(=O)c3ccc(NC(=O)c4ccc(C#N)cc4)cc3)CC2)ccc2c1CCCC2`, for which the Inhibition was 97% in the experiment on Plasmodium falciparum [1], 100% in the experiment with Plasmodium falciparum [2] and 81% in the experiment with HepG2.
